# Laboratory results taken from PubChem BioAssay (NCATS).
# Records with an inconclusive call do not appear. A call without a number means that no potency is given here. Calls of active or inactive are those of the source. Calls follow the shape of the full dose curve.
# Tests used:
# [1] = Primary qHTS for inhibitors of MERS-S pseudo-typed particle cell entry (AID 1479149); also: nearly all actives have a fitted effect of over 60% in size; also: potency is read from the fitted curve at half-maximal effect
# [2] = Primary qHTS for Huh7 cytotoxicity: counterscreen for inhibitors of MERS-S pseudotyped particle cell entry (AID 1479147)
# [3] = Primary qHTS for Vero E6 cytotoxicity: counterscreen for inhibitors of SARS-S pseudo-typed particle cell entry (AID 1479150); also: potency is read from the fitted curve at half-maximal effect
SMILES,Potency [1],Potency [2],Potency [3]
COc1ccc2cc1Oc1ccc(cc1)C[C@H]1c3c(cc4c(c3Oc3cc5c(cc3OC)CCN(C)[C@@H]5C2)OCO4)CCN1C,3.55 µM (active),–,–
NC(=O)C1(N2CCCCC2)CCN(CCCN2c3ccccc3CCc3ccc(Cl)cc32)CC1,12.6 µM (active),–,–
CC1CCCCN1CCCOC(=O)c1ccc(OC2CCCCC2)cc1 (configuration not stated),–,inactive,inactive
CN1CCCC(n2nc(Cc3ccc(Cl)cc3)c3ccccc3c2=O)CC1 (configuration not stated),–,–,inactive
CCN(CC)CCOCCOC(=O)C1(c2ccccc2)CCCC1,–,inactive,inactive
O=C(NCC1CN(c2ccc(N3CCOCC3=O)cc2)C(=O)O1)c1ccc(Cl)s1 (configuration not stated),–,inactive,inactive
CCCCCCCCCCCCCCCC[N+](C)(C)CCN(Cc1ccc(OC)cc1)c1ncccn1,10 µM (active),–,–
O=C(CCCN1CCC(O)(c2ccc(Br)cc2)CC1)c1ccc(F)cc1,–,–,inactive
CC(=O)O[C@]1(C(C)=O)CC[C@H]2[C@@H]3C=C(Cl)C4=CC(=O)CC[C@]4(C)[C@H]3CC[C@@]21C,–,inactive,inactive
Clc1ccc(Cn2c(CN3CCCC3)nc3ccccc32)cc1,–,inactive,inactive
NC(N)=N/N=C/c1c(Cl)cccc1Cl,–,–,inactive
O=C1NCCN1CCN1CCC(c2cn(-c3ccc(F)cc3)c3ccc(Cl)cc23)CC1,8.91 µM (active),–,–
CCCCOc1ccc(C(=O)CCN2CCCCC2)cc1,–,–,inactive
COc1ccc2c(c1)C(=O)N(CCc1ccc(S(=O)(=O)NC(=O)NC3CCCCC3)cc1)C(=O)C2(C)C,–,inactive,inactive
CCN(CC)CCOc1ccc(/C(=C(\Cl)c2ccccc2)c2ccccc2)cc1,–,–,inactive
c1ccc(CNCCNCc2ccccc2)cc1,–,inactive,inactive
CCCCCCCCCCCCCCCCCCOCC(O)CO (configuration not stated),–,inactive,inactive
CCCCCC(=O)O[C@]1(C(C)=O)CC[C@H]2[C@@H]3CCC4=CC(=O)CC[C@]4(C)[C@H]3CC[C@@]21C,–,inactive,inactive
CC(C(O)c1ccccc1)N(C)CCOC(c1ccccc1)c1ccccc1 (configuration not stated),22.4 µM (active),–,inactive

SMILES,Potency [1],Potency [2],Potency [3]
CC/C(=C(/CC)c1ccc(O)cc1)c1ccc(O)cc1,–,inactive,inactive
CN(C(=O)CN(CCO)CC(=O)N(C)C(C)(C)Cc1ccccc1)C(C)(C)Cc1ccccc1,–,–,inactive
CC(C)COCC(CN(Cc1ccccc1)c1ccccc1)N1CCCC1 (configuration not stated),8.91 µM (active),–,inactive
CCCCC1C(=O)N(c2ccccc2)N(c2ccc(O)cc2)C1=O (configuration not stated),–,–,22.4 µM (active)
CN1CCCN(C(c2ccccc2)c2ccc(Cl)cc2)CC1 (configuration not stated),–,–,inactive
O=c1c(-c2ccccc2)c1-c1ccccc1,–,–,inactive
CCC(C)(C)c1ccc(CC(C)CN2C[C@@H](C)O[C@@H](C)C2)cc1 (some centres not stated),–,–,inactive
COc1ccc(CN2CCN(C(c3ccc(F)cc3)c3ccc(F)cc3)CC2)c(OC)c1OC,–,inactive,inactive
O=C(Nc1ccccc1)OCC(CN1CCCCC1)OC(=O)Nc1ccccc1 (configuration not stated),–,inactive,inactive
NC(=NCCCCCCN=C(N)/N=C(\N)Nc1ccc(Cl)cc1)/N=C(\N)Nc1ccc(Cl)cc1,–,inactive,inactive
O=C(Oc1cccc2cccnc12)c1ccccc1,12.6 µM (active),–,5.62 µM (active)
Cc1ccc2nc(N)[nH]c(=O)c2c1Sc1ccncc1,–,–,inactive
O=C(CCC1CCN(Cc2ccccc2)CC1)c1ccc2c(c1)NCCCC2,–,–,inactive
CC(C)OC(=O)C(C(=O)OC(C)C)=C1SC=CS1,inactive,–,inactive
Cc1ccc(Cl)c(OCC(O)CNC(C)(C)C)c1 (configuration not stated),–,inactive,inactive
CC1=CC(=O)c2ccccc2C1=O,–,–,inactive
C=C1C(=C/C=C2\CCC[C@]3(C)[C@@H]([C@H](C)/C=C/[C@@H](O)C4CC4)CC[C@@H]23)C[C@@H](O)C[C@@H]1O,–,inactive,inactive
CCC(=O)c1ccc2c(c1)N(CCCN(C)C)c1ccccc1S2,–,–,inactive
COc1ccc(CCN2CCC(Nc3nc4ccccc4n3Cc3ccc(F)cc3)CC2)cc1,12.6 µM (active),–,–
